Measurements published in PubChem BioAssay (NCI).
Several values for one entry are separate records, joined by “and”; a condition that tells them apart may be missing. Equal values may be shown once. The panel holds about 83,000 compounds, 20% with a hit somewhere; the sample as a whole holds those more often.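 The endpoint reported here, percent growth, reads 100 for growth as untreated, 0 for no net growth and -100 for all cells dead.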 Unmarked numbers belong to inactive results. Activity calls are given as the source filed them.

Test system: NCI-H23 lung
Assay: NCI-60 one-dose screen, 48 h (100 = growth as untreated, 0 = no growth, -100 = all killed)
Conditions: 10 µM
Experimental: Growth inhibition of the NCI-H23 human Non-Small Cell Lung tumor cell line is measured as a screen for anti-cancer activity. Cells are grown in 96 well plates and exposed to the test compound for 48 hours. Compounds are tested at a single concentration, which is 10^-5 M for most compounds. The reported endpoint is percent growth (GI% or GIPRCNT), where numbers from 0 - 100% represent growth inhibition, and numbers from -100% - 0 represent cell death. For example, a value of 40 represents 60% growth inhibition. A value of 0 means no net growth occurred over the course of the experiment. A value of -40 indicates 40% of cells at the beginning of the experiment died by the end of the experiment. A value of -100 means all cells are dead at the end of the experiment.
NCI-60 Human Tumor Cell Lines Screen was performed using the standard one-dose NCI protocol, which is described in more detail at https://dtp.cancer.gov/discovery_development/nci-60/default.htm.
Compounds with GIPRCNT values below 10 were considered active. Activity score was based on GIPRCNT using the following formula: […]
Score is 0 for GIPRCNT values of 100 or above, 50 for GIPRCNT values of 0, and 100 for GIPRCNT values of -100.

| Structure (SMILES) | growth |
| --- | --- |
| COc1ccc(-c2cscc2N)cc1 | 79.4% |
| O=C(O)c1c(Cl)c(Cl)c(Cl)c(Cl)c1-c1c2cc(I)c(=O)c(I)c-2oc2c(I)c(O)c(I)cc12 | 103% and 91.8% and 101% |
| O=C(Nc1c(Cl)cccc1Cl)Oc1cccc2cccnc12 | 36.5% |

Same assay, conditions: 10 µM unless noted

| Structure (SMILES) | growth |
| --- | --- |
| O=C(Nc1ccccc1)Oc1c(Cl)c(Cl)c(Cl)c(Cl)c1Cl | 93.8% and 93.2% |
| Cc1ccc2nc(-[n+]3cc4ccccc4cc3C)ccc2c1 | 19.1% |
| Cc1cc2nc(CS)[nH]c2cc1C | 97.1% |
| Cc1ccnc2c1ccc1c(C)ccnc12 | 21.7% |
| O=C(Nc1cccc(Br)c1)Oc1ccc(Cl)c2cccnc12 | -8.8% [100 µM] (active) |
| Oc1ccc(/C=N/NC(=S)Nc2ccccc2)nc1 | 14.9% |
| Nc1nc(N)c2nc(CNc3ccc(C(=O)NC(CCC(=O)O)C(=O)O)cc3)cnc2n1 (stereo not given) | 24.8% and 22.4% |
| CN=C(N)N/N=C(\C)c1ccc2c(c1)Cc1cc(/C(C)=N/NC(N)=NC)ccc1-2 | -56.6% (active) |
| C/C=C1\SC(=S)NC1=O | 98.5% |
| O=C(/C=C\c1cc(Br)ccc1O)/C=C/c1cc(Br)ccc1O | -11.9% (active) |
| NC(=O)/C=C/C(=O)c1c(Cl)cccc1Cl | -79.1% (active) |
| COc1ccccc1OC(=O)Oc1ccccc1OC | 101% and 95.5% |
| CCCCCCCCCCCCCCCCN(CC)CC | -93.1% (active) |
| CC1=CC(O)C2CC1C2(C)C (stereo not given) | 112% and 110% |
| NC(=S)N/N=C\c1nccc2c(C(F)(F)C(F)(F)C(F)(F)F)cccc12 | 9.5% (active) |
| O=C(Oc1cccc2cccnc12)c1ccccc1 | 94.3% and 103% |
| CN(C)c1ccc(N=Nc2cccc3ccccc23)cc1 | 84.3% |

| Structure (SMILES) | growth |
| --- | --- |
| CC(C)(C)CC(C)(C)c1ccc(OCCSC(=N)N)cc1 | 60.7% |
| CC1(C)CC([P+](c2ccccc2)(c2ccccc2)c2ccccc2)=NN1 | 28.1% |
| Cc1ccc2c(ccc3c[n+]4c5ccccc5ccc4n32)c1 | 10.4% |
| CN(Cc1cnc2nc(N)nc(N)c2n1)c1ccc(C(=O)NC(CCC(=O)O)C(=O)O)cc1 (stereo not given) | 23.4% |
| O=[N+]([O-])c1ccc(N=Nc2ccc(O)cc2O)cc1 | 55.1% |
| CCCCCCCCCCCCCCCC[N+](C)(CCO)Cc1cnc[nH]1 (stereo not given) | -3.12% (active) |
| CCCCCCCCCCCCCCCCOP(=O)([O-])OCC[N+](C)(C)C | 73.6% |
| CCC(CC)COC(=O)c1ccc(O)c(O)c1 | 81% |
| O=Nc1ccccc1N=O | 71.9% |
| O=C(/C=C/C=C/c1ccccc1)c1ccco1 | 92.2% |
| O=C(CC1(O)C(=O)Nc2c(Cl)ccc(Cl)c21)c1ccc(Cl)cc1Cl (stereo not given) | 101% |
| Oc1c(Br)c(Br)c(O)c(Br)c1Br | 92.5% |
| S=C(N/N=C/c1ccccn1)Nc1ccccn1 | 23.8% |
| CCCCCC(CCCCC)C(=O)O | 114% |
| O=C1C=CC(=O)N1C1c2ccccc2-c2ccccc21 | 98.1% |
| CC1SC(=S)N(c2ccc(Cl)cc2)C1=O (stereo not given) | 104% and 92.2% |
| COC(=O)Nc1nc2ccc(C(=O)c3ccccc3)cc2[nH]1 | 33.8% and 19.3% and 32.4% |

Same assay, conditions: 100 µM

| Structure (SMILES) | growth |
| --- | --- |
| COc1ccc(-c2cscc2N)cc1 | 74.2% |
| O=C(O)c1c(Cl)c(Cl)c(Cl)c(Cl)c1-c1c2cc(I)c(=O)c(I)c-2oc2c(I)c(O)c(I)cc12 | -60% (active) |
| O=C(Nc1c(Cl)cccc1Cl)Oc1cccc2cccnc12 | 20.2% |
